# Results filed as inconclusive are left out. A number with no mark means an inactive call. Active and inactive are the calls of the source. Calls come from the whole dose curve; as a rule, active = well fitted inhibition curve with a large enough effect; inconclusive = small, poorly fitted or top-dose-only effect; inactive = flat fitted curve, though single readings scatter.
# Test: P-glycoprotein substrates identified in KB-8-5-11 adenocarcinoma cell line, qHTS therapeutic library screen (AID 1346987); note: nearly all actives have a fitted effect of over 65% in size
# Conditions: KB-8-5-11 (P-gp overexpressing) viability, CellTiter-Glo, 72 h; series mostly up to 44.5 µM; activity change, negative = cytotoxicity: at the top concentration
# Method in brief: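 P-gp-mediated resistance screen: KB-8-5-11 cells treated 72 h with compounds in dose-response. CellTiter-Glo viability.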
# % is set by controls: 0 for no effect and ±100 for the full control effect; potency is the fitted concentration of half-maximal effect.
Structure (SMILES),"activity change, negative = cytotoxicity",outcome,Potency
CC(C)n1c(=O)c(C(=O)NC2CC3CCC(C2)N3C[C@@H](O)CN(C)S(C)(=O)=O)cc2ccccc21 (stereo partly drawn),-11.6%,–,–
CCC(C)(OC(C)=O)C(=O)O[C@H]1[C@H](OC(C)=O)[C@]2(CO)[C@H](O)[C@H](O)[C@]3(C)C(=CCC4[C@@]5(C)CC[C@H](O[C@@H]6O[C@H](C(=O)O)[C@@H](O)[C@H](O[C@@H]7OC[C@H](O)[C@H](O[C@@H]8OC[C@H](O)[C@H](O)[C@H]8O)[C@H]7O)[C@H]6O[C@@H]6O[C@H](CO)[C@@H](O)[C@H](O)[C@H]6O)C(C)(C)C5CC[C@]43C)[C@@H]2CC1(C)C (stereo partly drawn),-29% [at 9.29 µM],–,–
O=C1Cc2c([nH]c3ccc(Br)cc23)-c2ncccc2N1,-6.51%,–,–
CC(=O)NCc1cccc(OC[C@@H](O)CNCCc2ccc(NS(=O)(=O)c3ccccc3)cc2)c1,–,inactive,–
CCOC(=O)N1c2ccc(C(F)(F)F)cc2C(N(Cc2cc(C(F)(F)F)cc(C(F)(F)F)c2)C(=O)OC)CC1CC (stereo not drawn),-7.27%,–,–
CCC(c1ccccc1)c1noc(CCN(CC)CC)n1 (stereo not drawn),4.3%,–,–
CC1=C2C[C@@]3(C)C(CCC[C@@H]3C)C(O)C2OC1=O (stereo partly drawn),–,inactive,–
C=CC(=O)Nc1cc(-n2c(=O)ccc3cnc4ccc(-c5ccc(NS(C)(=O)=O)cc5)cc4c32)ccc1C,–,inactive,–
CC(C)NC(=O)COc1cccc(-c2nc(Nc3ccc4[nH]ncc4c3)c3ccccc3n2)c1,–,–,8.2 µM (active)
CCn1c2ccccc2c2cc(Nc3ccnc(NCCCN4CCOCC4)n3)ccc21,–,–,20.6 µM (active)
CCN(CC)c1ccc(N=Nc2ccc(S(=O)(=O)N(C)C)cc2)c(S(=O)(=O)NCC[n+]2ccccc2)c1,-5.15%,–,–
Cc1cc(-c2cnc(N)c3c(-c4ccc5scnc5c4)csc23)n(C)n1,–,–,8.2 µM (active)
O=C(O)c1ccc(S(=O)(=O)N(Cc2ccc(OC(F)(F)F)cc2)c2ncc(C(F)(F)F)cc2Cl)cc1,-6.72%,–,–
CC(C)(C)NC(=O)[C@H]1CC[C@H]2[C@@H]3CC[C@H]4NC(=O)CC[C@]4(C)[C@H]3CC[C@]12C,-25.1%,–,–
CCN1CCCC1CNC(=O)c1cc(S(=O)(=O)CC)ccc1OC (stereo not drawn),–,–,inactive
CCOc1nc(NC(=O)Cc2cc(OC)ccc2OC)cc(N)c1C#N,-16.3%,–,–
C=C1CCC2C(C)(C(=O)O)CCCC2(C)C1CCC1=CCOC1=O (stereo not drawn),9.62%,–,–
COC1CC(=O)C23C(=O)NC(CC(C)C)C2C(C)C(C)=CC3/C=C(\C)CCCC1O (stereo not drawn),-12.3% [at 17.3 µM],–,–
COC(=O)CC[C@@H](C)C1CCC2C3CCC4C[C@H](OC(C)=O)CCC4(C)C3C[C@H](O)C21C (stereo partly drawn),-7.52%,–,–

Structure (SMILES),"activity change, negative = cytotoxicity",outcome,Potency
CS/C=C/C(=O)O[C@@H]1CCC2=CC(=O)C(=C(C)C)C[C@]2(C)[C@H]1C,-25.4%,–,–
CC1=CC2/C=C(\C)CCC(O)C(=O)C(O)CC(=O)C23C(=O)NC(CC(C)C)C3C1C (stereo not drawn),-13.5% [at 17.3 µM],–,–
C/C=C/C1=CC2=C(CO1)C(=O)C(C)(OC(=O)c1c(C)cc(O)cc1OC)C(O)C2 (stereo not drawn),–,inactive,–
COCc1c(Cl)ccc2c1CC[C@H]2c1ncc[nH]1,-13.2%,–,–
O=C(Nc1ccc2[nH]nc(-c3ccncc3)c2c1)[C@@H]1CCN(CC(=O)N2CCN(c3ccc(-c4ncccn4)cc3)CC2)C1,-15.9%,–,–
Cc1noc(-c2ccc(-c3ccc(CC(=O)O)cc3)cc2)c1NC(=O)O[C@H](C)c1ccccc1Cl,-16.1%,–,–
Nc1nc(O)c(C2=C3C(=Nc4ccccc43)C(=O)NCC2)[nH]1,–,inactive,–
CC[N+]1(C/C2=C/CCCCCC2)CCC(NC(=O)C2c3cc(Cl)ccc3Oc3ccc(Cl)cc32)CC1 (stereo not drawn),-13.8%,–,–
CN(C)CCN(Cc1ccc(-c2ccc(CNCCc3ccccc3)cc2)cc1)C(=O)CCC1CCCC1,–,–,4.11 µM (active)
OCC(O)COc1ccc(Cl)cc1 (stereo not drawn),10.7%,–,–
O=C1O[C@H]2[C@H](O)[C@@H]1OC(O)[C@H]2O (stereo partly drawn),-16.3%,–,–
CCCCCCCCn1cc(CN(CC)CC)c2cc(-c3cnc(N)nc3)ccc21,–,–,18.4 µM (active)
CC(C)(Cc1ccccc1)NCC(O)c1ccc(O)c(NS(C)(=O)=O)c1 (stereo not drawn),-0.935%,–,–
COC(=O)C1=CO[C@@H](O[C@@H]2O[C@H](CO)[C@@H](O)[C@H](O)[C@H]2O)[C@H]2[C@@H]1C=C[C@]21C=C([C@H](C)OC(=O)/C=C/c2ccc(O)cc2)C(=O)O1,–,–,4.32 µM (active)
C=CCC1=C[C@]2(OC)[C@H](C)[C@@H](c3ccc4c(c3)OCO4)O[C@]2(OC)CC1=O,-18.8%,–,–
CCCCc1ccc(NS(=O)(=O)c2ccc(F)cc2)cc1,-11.7%,–,–
CCC(CC)C(=O)OC12C(OC(=O)C(C)C)C(C)C3(O)C(C=C(CO)CC4(O)C(=O)C(C)=CC43)C1C2(C)C (stereo not drawn),-15.3% [at 17.3 µM],–,–
CC1(NC(=O)c2ccc(C#Cc3cccc(F)c3)cn2)COC1,-18.1%,–,–
COc1cc(C[C@@H]2NCCc3cc(O)c(O)cc32)cc(OC)c1OC,-7.13%,–,–

# — PubChem BioAssay (NCATS)
